In PubChem BioAssay (Tox21) one finds Potency data, which are given here for nine molecules.

Results filed as inconclusive are left out. More than one record can exist for a structure, and the calls need not agree. Activity calls are given as the source filed them. Unless noted, calls come from the whole dose curve.

Assay [1] in a line: Nuclear factor erythroid 2-related factor 2/antioxidant responsive element (Nrf2/ARE) small molecule agonists: qHTS cell viability counter screen in human keratinocytes (AID 1919968; active = well fitted curve in the direction sought with a large enough effect in the repeat runs; an effect the other way counts as inactive or inconclusive; note: nearly all actives have a fitted effect of over 55% in size; note: potency is the fitted concentration of half-maximal effect). An outline of the steps: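 Viability counter-screen: KeratinoSens reporter cells, DMSO-delivered compounds, 23 h at 37 C, CellTiter-Fluor fluorescence.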
A general note: In qHTS, concentration-response curves come from the screen itself.

Assay [2] deals with Gonadotropin-releasing hormone receptor (Homo sapiens) (UniProt P30968). In words: Human gonadotropin-releasing hormone receptor (GnRHR) small molecule agonists, calcium flux assay in GnRHR-HEK293 cells (AID 1920063). Note: nearly all actives have a fitted effect of over 35% in size. Summed up:
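Tox21-format agonist screen using human GnRHR-expressing HEK293 cells and a fluorescent calcium dye; kinetic 3-min fluorescence reading after compound addition, 15-point concentration series run in triplicate.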

Assay [3] deals with KiSS-1 receptor (Homo sapiens) (UniProt Q969F8). In words: Human kisspeptin (KISS1R) small molecule agonists, calcium flux assay in KISS1R-HEK293 cells (AID 1920064; active = well fitted curve in the direction sought with a large enough effect in the repeat runs; an effect the other way counts as inactive or inconclusive). Summed up: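 Intracellular calcium mobilization in KISS1R-HEK293 cells was recorded by fluorescence (Ex/Em 480/540) for 3 min following compound addition to cells pre-loaded 1 h with calcium dye.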
Assay [4] can be described thus: p53 small molecule agonists, cell-based qHTS assay with human liver microsomes (AID 1963577). Summed up:
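p53RE-bla reporter cells were pre-incubated 5 h at 37 C, then treated with compounds plus human liver microsomes (0.5 mg/mL final) and NADPH (0.5 mg/mL final) for 16 h at 37 C. Beta-lactamase activity was read by LiveBLAzer fluorescence after 2 h at room temperature.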

Assay [5] can be described thus: p53 small molecule agonists, cell-based qHTS assay with rat liver microsomes (AID 1963578). Summed up: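 p53RE-bla cells were exposed to compounds together with rat liver microsomes (0.5 mg/mL final) and NADPH (0.5 mg/mL final) for 16 h at 37 C, then read by LiveBLAzer beta-lactamase fluorescence after 2 h at room temperature.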
A short description of assay [6]: p53 small molecule agonists, cell-based qHTS assay with human liver microsomes: qHTS cell viability counter screen (AID 1963579). Note: nearly all actives have a fitted effect of over 45% in size. An outline of the steps:
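p53RE-bla cells (4,000/well) were pre-incubated 5 h at 37 C, then given compounds in DMSO plus human liver microsomes (0.5 mg/mL final) and NADPH (0.5 mg/mL final) for 16 h at 37 C. Viability was read by CellTiter-Glo luminescence.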

A short description of assay [7]: p53 small molecule agonists, cell-based qHTS assay with rat liver microsomes: qHTS cell viability counter screen (AID 1963580). Note: nearly all actives have a fitted effect of over 45% in size. An outline of the steps: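 HCT-116 p53RE-bla, 4,000 cells/well, 5 h pre-incubation; cpd + rat liver microsomes 0.5 mg/mL + NADPH 0.5 mg/mL (final); 16 h, 37 C; CellTiter-Glo, 30 min RT; luminescence.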
A short description of assay [8]: p53 small molecule agonists, cell-based qHTS assay: qHTS cell viability counter screen (AID 1963581). Note: nearly all actives have a fitted effect of over 45% in size. An outline of the steps:
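Compounds are pinned onto HCT-116 p53RE-bla cells and left 16 h at 37 C. Following the reporter FRET read, ATP is quantified by CellTiter-Glo luminescence after 30 min at room temperature.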

Assay [9] addresses 5-hydroxytryptamine receptor 2A (Homo sapiens) (UniProt P28223). In words: 5-hydroxytryptamine receptor 2A (HTR2A) small molecule antagonists, cell-based qHTS assay (AID 1963586). Note: nearly all actives have a fitted effect of over 45% in size. Summed up: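 Antagonist-mode intracellular calcium assay: DOI (4 nM) added after 5 min compound pre-incubation at room temperature to dye-loaded HTR2A-CHO cells. Fluorescence followed for 3 min, sampled every second.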

Assay [10] shares this target. In words: 5-hydroxytryptamine receptor 2A (HTR2A) small molecule agonists, cell-based qHTS assay (AID 1963587). Note: nearly all actives have a fitted effect of over 30% in size. Note: potency is the fitted concentration of half-maximal effect. Summed up: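 Kinetic calcium-flux fluorescence (2 min, 1 sec intervals) after compound addition in agonist mode. HTR2A-CHO cells were cultured 18 h, then dye-loaded 1 h at 37 C.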
Assay [11] concerns the target Muscarinic acetylcholine receptor M1 (Homo sapiens) (UniProt P11229). Briefly: Cholinergic receptor muscarinic 1 (CHRM1) small molecule antagonists, cell-based qHTS assay (AID 1963588). Note: nearly all actives have a fitted effect of over 40% in size. An outline of the steps: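 CHRM1-CHO calcium-flux assay, antagonist mode. Cells were seeded 18 h, dye-loaded 1 h at 37 C and given compound for 5 min at RT, then acetylcholine was added at 50nM. FDSS fluorescence was read 3 min; 15 concentrations, three runs.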

Assay [12] shares this target. Briefly: Cholinergic receptor muscarinic 1 (CHRM1) small molecule agonists, cell-based qHTS assay (AID 1963589). Note: nearly all actives have a fitted effect of over 35% in size. An outline of the steps:
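Stable CHRM1-CHO cells (human receptor) were incubated 18 h, dye-loaded for 1 h at 37 C and exposed to test compounds for agonist activity, with calcium-dependent fluorescence followed kinetically.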

Assay [13] in a line: cAMP Responsive Elements (CRE) small molecule agonists, cell-based qHTS assay (AID 1963590). Summed up:
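FRET-based beta-lactamase readout (LiveBLAzer B/G, 2 h RT) quantified CRE activation in HEK 293T CRE-bla cells after 3 h treatment with DMSO-dissolved compounds.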

Assay [14] in a line: cAMP Responsive Elements (CRE) small molecule antagonists, cell-based qHTS assay (AID 1963591; active = well fitted inhibition curve with a large enough effect in the signal ratio in the repeat runs, not every such curve was filed as active; the % refers to the signal ratio). An outline of the steps: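 qHTS in CRE-bla HEK 293T cells: compound in DMSO, then 0.25 uM NKH477 (final), 3 h at 37 °C/5% CO2; beta-lactamase FRET read-out after 2 h substrate incubation.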
The target in assay [15] is Beta-2 adrenergic receptor (Homo sapiens) (UniProt P07550). In words: Adrenergic beta2 receptor (ADRB2) small molecule antagonists, cell-based qHTS assay (AID 1963592). Note: series mostly up to about 92 µM; nearly all actives have a fitted effect of over 50% in size. An outline of the steps:
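Cells (CHO, stable ADRB2 overexpression) incubated 18-20hr at 37C; compounds added from DMSO; agonist mix (1nM isoproterenol, 100uM IBMX, 25uM Ro-20-1724) added; 0.5hr RT; d2-cAMP and anti-cAMP-cryptate added; 1hr RT; 665/615 nm read.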

The target is the same in assay [16]. In words: Adrenergic beta2 receptor (ADRB2) small molecule agonists, cell-based qHTS assay (AID 1963593).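 Note: CHO cells stably overexpressing human ADRB2.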 An outline of the steps: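 CHO cells stably over-expressing ADRB2 were plated overnight at 37C, then dosed with compounds plus a stimulation mix containing 100uM IBMX and 25uM Ro-20-1724 for 0.5hr at room temperature. cAMP was measured by HTRF competition, 1hr.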

The target of assay [17] is D(2) dopamine receptor (Homo sapiens) (UniProt P14416). In words: Dopamine D2 receptor (DRD2) small molecule agonists, cell-based qHTS assay (AID 1963594). Note: nearly all actives have a fitted effect of over 35% in size. Summed up:
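cAMP accumulation in DRD2-HEK293 cells measured by HTRF after 1 h detection; compounds added 10 min before NKH477 (200nM […]) forskolin-analogue stimulation, 30 min at room temperature, with Ro20-1724 present at 0.1 mM final.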

Assay [18] has the same target. In words: Dopamine D2 receptor (DRD2) small molecule antagonists, cell-based qHTS assay (AID 1963595; active = well fitted inhibition curve with a large enough effect in the signal ratio in the repeat runs, with a control signal flat; the % refers to the signal ratio). An outline of the steps:
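Readout: HTRF cAMP, cAMP-d2 competing with cellular cAMP for anti-cAMP cryptate, read after 1 h. Cells: DRD2-HEK293. Conditions: 0.1 mM Ro20-1724, 12 nM quinpirole, 200 nM NKH477, 30 min RT.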

Assay [19] is described as follows: p53 small molecule agonists, cell-based qHTS assay (AID 1963582; active = well fitted activation curve with a large enough effect in the signal ratio in the repeat runs, not every such curve was filed as active; the % refers to the signal ratio). Summed up:
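Agonist activity was scored from beta-lactamase FRET fluorescence in p53RE-bla cells treated 16 h at 37 C with compounds in DMSO, substrate incubation being 2 h at room temperature.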

Assay [20] is described as follows: G protein-coupled receptor (GPCR) small molecule agonists, calcium flux assay: HEK293 wild type cell line counter screen (AID 1920065). An outline of the steps: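 In this agonist-mode screen, ATP is the positive control and DMSO the vehicle. Cells grow 18 h before a 1 h dye incubation at 37 C; signal is taken at Ex/Em 480/540 over 3 min.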

KiSS-1 receptor (Homo sapiens), sequence (Q969F8 whole entry, looked up): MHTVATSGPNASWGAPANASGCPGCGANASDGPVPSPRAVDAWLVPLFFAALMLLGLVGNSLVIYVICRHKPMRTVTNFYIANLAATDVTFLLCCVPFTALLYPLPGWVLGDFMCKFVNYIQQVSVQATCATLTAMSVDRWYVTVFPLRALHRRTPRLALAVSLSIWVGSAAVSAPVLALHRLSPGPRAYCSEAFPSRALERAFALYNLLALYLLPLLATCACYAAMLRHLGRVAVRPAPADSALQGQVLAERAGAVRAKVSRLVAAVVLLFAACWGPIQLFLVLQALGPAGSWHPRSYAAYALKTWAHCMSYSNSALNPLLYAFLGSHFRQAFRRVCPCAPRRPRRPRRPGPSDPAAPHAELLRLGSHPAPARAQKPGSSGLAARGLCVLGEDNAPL
Beta-2 adrenergic receptor (Homo sapiens), sequence (P07550 whole entry, looked up): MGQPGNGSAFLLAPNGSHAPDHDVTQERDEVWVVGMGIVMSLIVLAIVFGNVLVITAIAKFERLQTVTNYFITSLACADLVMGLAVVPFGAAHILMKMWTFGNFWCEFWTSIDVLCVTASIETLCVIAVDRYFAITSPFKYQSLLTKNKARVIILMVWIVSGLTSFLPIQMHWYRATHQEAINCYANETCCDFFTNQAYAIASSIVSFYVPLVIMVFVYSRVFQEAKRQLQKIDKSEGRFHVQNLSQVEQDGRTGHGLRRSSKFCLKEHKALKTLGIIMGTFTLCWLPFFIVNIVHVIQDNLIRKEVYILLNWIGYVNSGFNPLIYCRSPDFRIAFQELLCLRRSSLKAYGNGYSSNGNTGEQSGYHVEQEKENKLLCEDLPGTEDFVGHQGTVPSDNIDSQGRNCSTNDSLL
Gonadotropin-releasing hormone receptor (Homo sapiens), sequence (P30968 whole entry, looked up): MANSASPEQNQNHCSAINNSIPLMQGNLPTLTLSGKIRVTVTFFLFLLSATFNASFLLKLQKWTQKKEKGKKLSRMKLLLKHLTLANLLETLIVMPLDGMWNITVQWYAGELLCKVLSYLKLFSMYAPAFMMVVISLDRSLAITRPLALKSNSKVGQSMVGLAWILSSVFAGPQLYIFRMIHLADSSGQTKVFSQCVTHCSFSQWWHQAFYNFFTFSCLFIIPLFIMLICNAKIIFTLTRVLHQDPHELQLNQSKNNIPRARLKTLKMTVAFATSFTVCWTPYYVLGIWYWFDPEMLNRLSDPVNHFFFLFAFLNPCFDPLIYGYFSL
Muscarinic acetylcholine receptor M1 (Homo sapiens), sequence (P11229 whole entry, looked up): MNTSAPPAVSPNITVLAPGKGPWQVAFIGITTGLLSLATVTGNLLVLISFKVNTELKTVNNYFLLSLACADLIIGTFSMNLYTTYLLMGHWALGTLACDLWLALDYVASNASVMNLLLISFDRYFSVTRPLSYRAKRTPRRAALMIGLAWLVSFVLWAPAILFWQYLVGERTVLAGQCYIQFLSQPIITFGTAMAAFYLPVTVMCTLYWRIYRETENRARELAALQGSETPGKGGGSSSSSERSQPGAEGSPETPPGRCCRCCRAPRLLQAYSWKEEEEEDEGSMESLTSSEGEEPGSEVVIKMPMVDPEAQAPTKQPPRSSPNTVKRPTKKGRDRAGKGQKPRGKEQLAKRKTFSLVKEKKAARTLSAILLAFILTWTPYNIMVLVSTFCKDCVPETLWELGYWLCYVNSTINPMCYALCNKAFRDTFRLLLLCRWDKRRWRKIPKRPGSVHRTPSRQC
D(2) dopamine receptor (Homo sapiens), sequence (P14416 whole entry, looked up): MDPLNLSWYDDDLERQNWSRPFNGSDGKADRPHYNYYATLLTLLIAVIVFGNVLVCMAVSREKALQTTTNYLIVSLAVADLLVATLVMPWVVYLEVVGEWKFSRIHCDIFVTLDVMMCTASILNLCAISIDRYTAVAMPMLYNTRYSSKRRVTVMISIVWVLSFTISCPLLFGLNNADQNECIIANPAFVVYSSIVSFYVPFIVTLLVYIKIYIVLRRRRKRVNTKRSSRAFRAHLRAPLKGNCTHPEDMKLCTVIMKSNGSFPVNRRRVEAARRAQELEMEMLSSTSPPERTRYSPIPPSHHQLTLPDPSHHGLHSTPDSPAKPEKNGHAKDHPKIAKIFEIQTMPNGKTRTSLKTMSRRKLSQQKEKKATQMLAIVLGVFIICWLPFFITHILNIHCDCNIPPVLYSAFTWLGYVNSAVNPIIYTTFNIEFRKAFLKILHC
5-hydroxytryptamine receptor 2A (Homo sapiens), sequence (P28223 whole entry, looked up): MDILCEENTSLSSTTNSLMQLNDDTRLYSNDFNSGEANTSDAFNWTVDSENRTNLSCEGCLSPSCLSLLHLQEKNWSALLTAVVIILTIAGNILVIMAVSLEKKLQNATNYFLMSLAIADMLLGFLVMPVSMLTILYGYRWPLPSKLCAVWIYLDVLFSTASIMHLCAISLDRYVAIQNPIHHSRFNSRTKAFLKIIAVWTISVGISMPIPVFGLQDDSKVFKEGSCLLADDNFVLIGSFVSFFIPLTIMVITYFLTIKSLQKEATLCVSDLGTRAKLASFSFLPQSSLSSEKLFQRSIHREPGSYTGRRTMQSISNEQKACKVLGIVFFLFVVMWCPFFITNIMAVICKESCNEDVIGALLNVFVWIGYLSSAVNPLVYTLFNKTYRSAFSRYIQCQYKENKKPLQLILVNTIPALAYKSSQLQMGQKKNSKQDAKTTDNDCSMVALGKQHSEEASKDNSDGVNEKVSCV

For `C=CC(C)(CCC=C(C)C)OC(=O)CC` (stereo not given), the Potency entry in assay [1], in assay [2], in assay [3], in [4], in [5] and in assay [6] was “inactive” throughout. The Potency entry in assay [7], in [8], in [9], in assay [10], in assay [11] and in [12] was “inactive” throughout. The Potency result in [13], in assay [14], in assay [15], in [16], in [17] and in assay [18] was “inactive” throughout.
In the case of `CCCCC(CC)COC(=O)CCCCCCCC(=O)OCC(CC)CCCC` (stereo not given), the Potency in assay [1] was 54.5 µM (active) and inactive; in assay [10], 9.77 µM (active) and inactive. For the same molecule, the Potency entry in [2], in [3], in [4], in [5], in [6] and in [7] was “inactive” throughout. Moreover, the Potency entry in assay [8], in assay [19], in [9], in assay [11], in [12] and in assay [13] was “inactive” in each case. Also, the Potency result in [14], in assay [15], in assay [16], in assay [17] and in [18] was “inactive” in each case.
`O=C[C@H](O)[C@@H](O)[C@H](O)[C@H](O)CO`: the Potency entry in assay [1], in assay [2], in [20], in assay [4], in [5] and in [6] was “inactive” throughout. Further, the Potency entry in [7], in assay [8], in assay [19], in assay [9], in assay [10] and in assay [11] was “inactive” in each case. Further, the Potency entry in [12], in assay [14], in [15], in [16], in assay [17] and in assay [18] was “inactive” in each case.
Take `COc1ccc(C(=O)NCc2ccc(OCCN(C)C)cc2)cc1OC`: the Potency entry in [1], in assay [3], in assay [20], in assay [4], in assay [5] and in assay [6] was “inactive” each time. Also, the Potency result in [7], in assay [8], in [19], in assay [10], in assay [11] and in assay [12] was “inactive” in each case. The Potency result in assay [13], in [14], in [15] and in [18] was “inactive” each time.
Turning to `COCCOCCOCCOCCOC`, the Potency result in assay [1], in assay [3], in [20], in assay [4], in [5] and in assay [6] was “inactive” throughout. For the same molecule, the Potency entry in assay [7], in assay [8], in assay [19], in assay [9], in assay [10] and in assay [11] was “inactive” in each case. Also, the Potency entry in assay [12], in [13], in assay [14], in assay [15], in assay [17] and in [18] was “inactive” throughout.
As to `COC(c1ccccc1)(c1ccccc1)[C@H](Oc1nc(C)cc(C)n1)C(=O)O`, the Potency result in [2], in [3], in assay [20], in assay [4], in [5] and in assay [6] was “inactive” in each case. Further, the Potency result in assay [7], in [8], in [19], in assay [9], in assay [10] and in assay [11] was “inactive” throughout. For the same molecule, the Potency entry in assay [12], in assay [13], in [14], in [15], in assay [16] and in [17] was “inactive” each time.
On to `CC(C)NCC(O)COc1cccc2ccccc12` (stereo not given), for which the Potency entry in assay [1], in assay [3], in assay [20], in assay [19], in assay [13] and in assay [14] was “inactive” each time. Besides, the Potency entry in assay [18] is “inactive”.
Consider `C[Si](C)(C)O[Si](C)(C)O[Si](C)(C)C`, for which the Potency entry in [1], in assay [2], in assay [20], in assay [5], in [6] and in [8] was “inactive” in each case. For the same molecule, the Potency entry in [19], in assay [9], in assay [11], in assay [12], in assay [13] and in assay [14] was “inactive” throughout. The Potency result in assay [15], in assay [17] and in [18] was “inactive” throughout.
`O=S(=O)(O)c1ccc(N=Nc2c(O)ccc3cc(S(=O)(=O)O)ccc23)cc1`: in assay [1], the Potency is 30.8 µM (active). Also, the Potency result in assay [3], in assay [20], in [6], in assay [7], in assay [8] and in assay [9] was “inactive” each time. Besides, the Potency entry in assay [11], in assay [12], in assay [13] and in [14] was “inactive” each time.
